“And” between values parts separate entries of the source, which are not always exact repeats. Identical values can stand only once. The campaign covered roughly 16,000 compounds. About 5,100 (32%) were called active. Not shown: some 25% with an inconclusive outcome. Calls come from the whole dose curve; as a rule, active = well fitted curve in the direction sought with a large enough effect; inconclusive = small, poorly fitted or top-dose-only effect, or effect the other way; inactive = no such curve, though single readings can be large or run the other way. Some of the results follow.
Molecular target: Cytochrome P450 3A4 (Homo sapiens) (UniProt P08684)
Sequence (P08684 whole entry, looked up): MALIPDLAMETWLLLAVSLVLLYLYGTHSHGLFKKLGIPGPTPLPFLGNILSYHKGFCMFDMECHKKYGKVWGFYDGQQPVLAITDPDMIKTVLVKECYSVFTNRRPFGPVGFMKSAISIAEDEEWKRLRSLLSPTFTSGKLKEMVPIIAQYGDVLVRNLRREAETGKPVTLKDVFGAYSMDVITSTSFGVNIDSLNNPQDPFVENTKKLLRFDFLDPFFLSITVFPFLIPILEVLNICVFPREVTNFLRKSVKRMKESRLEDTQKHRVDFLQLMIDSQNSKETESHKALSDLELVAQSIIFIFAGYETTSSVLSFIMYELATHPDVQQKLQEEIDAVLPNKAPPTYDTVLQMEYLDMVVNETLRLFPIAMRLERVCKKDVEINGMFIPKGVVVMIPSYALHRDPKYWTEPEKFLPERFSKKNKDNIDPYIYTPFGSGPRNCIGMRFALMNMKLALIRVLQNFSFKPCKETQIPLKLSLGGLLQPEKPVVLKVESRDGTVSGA
Assay: Cytochrome panel assay with activity outcomes
Conditions: recombinant CYP, pro-luciferin dealkylation, luminescence, p450-cyp3a4; series mostly up to 57.1 µM; activity, negative = inhibition: at the top concentration
% is set by controls: 0 for no effect and ±100 for the full control effect.

AC50, active:
N#CC(=C(/N)Sc1ccccc1N)/C(C#N)=C(/N)Sc1ccccc1N 316 nM and 3.16 µM
CNC(=O)c1ccc(-c2sc3nc(N4CCOCC4)c4c(c3c2N)CC(C)(C)OC4)o1 2.82 µM
CC(Sc1nc(-c2ccccc2)cc(C(F)(F)F)n1)C(=O)N1CCCCC1 (stereo unspecified) 7.08 µM
CCCCOc1ccc(/C=C/C(=O)NCCc2nc3ccccc3[nH]2)cc1 12.6 µM
COc1cccc(-c2nc(NCCNC(C)=O)c3ccccc3n2)c1 12.6 µM
CC(=O)N[C@H](c1ccccc1)[C@@]1(C)C[C@@H]1[C@@H](C)C(=O)Nc1ccc2ccccc2c1 7.94 µM
Cc1nc(NS(=O)(=O)c2ccc(Br)cc2)c2c3c(sc2n1)CCC3 11.2 µM
CCOC(=O)c1[nH]c2cc3c(cc2c1NC(=O)CN1CCc2ccccc2C1)OCO3 0.708 µM
CCOC(=O)c1c(C)c(C(=O)N2CCCCCC2)c(C)n1C 7.94 µM
FC(F)(F)c1nc(-c2ccncc2)ncc1-c1nnnn1-c1ccccc1 5.62 µM
Cc1ccc(NC2c3ncccc3C(=O)N2Cc2ccc(F)cc2)cc1 (stereo unspecified) 4.47 µM
CO[C@H]1COC(=O)[C@H](C)NC(=O)C/C=C\[C@@H](C)[C@@H](NS(=O)(=O)c2ccc(C)cc2)COC(=O)[C@H](OCc2ccccc2)/C=C\[C@@H]1C 3.16 µM
COc1ccccc1-c1cncnc1N(C)Cc1ccco1 1.26 µM
N#Cc1ccccc1-c1ccc2ncnc(NC3CC3)c2c1 2 µM
CCn1c(COc2ccc(OC)cc2)nc2ccccc21 1.26 µM
Cc1ccc(S(=O)(=O)Nc2nc3ccccc3nc2N2CCc3ccccc3C2)cc1 2.82 µM
CCc1cc2cc(C)c(C)cc2nc1SCC(=O)NNC(=O)c1ccco1 8.91 µM
COc1ccc(/C=N/n2cnc3c([nH]c4ccc(Br)cc43)c2=O)cc1CN1CCOCC1 5.01 µM
CCCc1ccc(C2C3=C(CC(C)(C)CC3=O)NC3=C2C(=O)c2ccccc23)cc1 (stereo unspecified) 2.82 µM
Cc1cnc(CNc2nc(-c3ccccc3C(F)(F)F)nc3ccccc23)cn1 5.01 µM
CCOC(=O)N1CCN(C(=O)C(CC)n2nc(C)c3sc4ccccc4c3c2=O)CC1 (stereo unspecified) 7.08 µM
Cc1cccc(C)c1OC1(c2ccccc2)OC(=O)c2ccccc21 (stereo unspecified) 8.91 µM
c1cncc(-c2nc(NCc3cccs3)c3ccccc3n2)c1 2 µM
COc1ccc2[nH]cc(CCNc3ncnc4ccc(-c5cccc(C#N)c5)cc34)c2c1 2.51 µM
COc1ccc(CNc2ncnc3ccc(-c4cccc(C#N)c4)cc23)c(OC)c1 1.58 µM
COc1ccc(NC(=O)CSc2nnc(Cc3cccn3C)n2CCc2ccccc2)c(OC)c1 2.24 µM
O=C(CSc1nc2nc(-c3cccs3)cc(C(F)(F)F)c2c(=O)[nH]1)NCc1ccco1 14.1 µM
CCCNC(=O)N1N=C(c2ccc(N)cc2)c2cc3c(cc2[C@H]1C)OCO3 1.26 µM
O=S(=O)(N/N=C/c1ccc2c(c1)OCCO2)c1ccc(Cl)cc1 14.1 µM
O=c1c(CCc2ccccc2)nc2cncnc2n1Cc1ccc(F)cc1 3.16 µM

activity, negative = inhibition, inactive:
CN(c1ccc(C(=O)NCc2ccccn2)cc1)S(C)(=O)=O 2.98%
COc1cc(Br)cc2cc(C(=O)NCC3CCCO3)c(=O)oc12 (stereo unspecified) -9.38%
CCOC(=O)C1CCN(Cc2cnc(Oc3ccc(OC)cc3)s2)CC1 9.79%
O=C(O)c1ccc(C(=O)Nc2cccc3ccccc23)c(C(=O)O)c1 -18.5% [at 11.4 µM]
CC(N)=NCc1cccc(CN)c1 -12.2%
COc1ccc(C2/C(=C(/O)c3ccccc3)C(=O)C(=O)N2CC(C)O)c(OC)c1 (stereo unspecified) -11.4%
CC(=O)NS(=O)(=O)c1ccc(NC(=S)NC(=O)C(C)(C)C)cc1 3.17%
Cn1cccc1C(=O)N1CCC2(CC1)CCN(c1cccc(-c3ccccc3)c1)CC2 32.4%
C[C@H](CN(C)C)C(O)(c1ccccc1)c1ccccc1 -14.1% [at 11.4 µM]
C#CCSc1n[nH]c(-c2ccco2)n1 -10.2% [at 11.4 µM]
C[C@@]12CCC(=O)C=C1CC[C@@H]1[C@@H]2[C@H](O)C[C@]2(C)[C@@H]1CC[C@]2(O)C(=O)COC(=O)CCC(=O)O -3.21%
CC(C)N(CCNC(=O)C1CCN(S(=O)(=O)N2CCOCC2)CC1)Cc1ccccc1 22.3%
NC(N)=NC(N)=Nc1ccccc1 (tested in a mixture with another compound) -12.3% [at 11.4 µM]
CS(=O)(=O)Nc1cccc(-c2nc(N3CCNCC3)c3ccccc3n2)c1 -27.7%
CCC(CC)C(=O)Nc1cccc(C(=O)Nc2ccc(OC)cc2[N+](=O)[O-])c1 -28%
O=c1cc(CO)oc(CN2CCCC2)c1O -2.41%
CC(C)CN=C(N)N=C(N)N -1.21% [at 11.4 µM]
Cc1cc(C)nc(NN2C(=O)/C(=C/c3ccccc3)SC2=S)n1 -9.13%
Nc1ccc(S(=O)(=O)Nc2ccccn2)cc1 -11.6% [at 25.6 µM]
O=C(c1cc(C(F)(F)F)cc(C(F)(F)F)c1)N1CCC2(CC1)CN(c1ncccn1)C2 -23.6%
CC(=O)C1=C(NC(=O)c2ccc(F)cc2)CC2C1C2(C)C (stereo unspecified) 10% [at 2.29 µM]
CC(=O)N1CCC2(CC1)CN(C(=O)Nc1cccc(C#N)c1)C2 -13.8%
CN(C)c1ncc2ncc(=O)n(C)c2n1 -19.6%
C[C@@]12CC3CC(N)(C1)C[C@@](C)(C3)C2 5.36% [at 25.6 µM]
COc1cc(C=O)ccc1OCCCOc1ccccc1C(=O)O -6.53%
N#Cc1c(-c2ccccc2)nc(-c2ccccc2)[nH]c1=O -11%
C/C(=N\[N+](C)(C)C)c1ccc(C)c(C)c1 -5.81% [at 11.4 µM]
Cc1ccc(-n2c3c(c(=O)[nH]c2=O)C(NS(=O)(=O)c2ccc(C)cc2)(C(F)(F)F)C(=O)N3)cc1 (stereo unspecified) -13.8%
COc1ccc(-n2ncc3c(NCC4CCCO4)ncnc32)cc1 (stereo unspecified) -18.3%
OCCN=C1CCCc2c1[nH]c1ccc(Br)cc21 -11%
O=C(c1ccncc1)N1CCC2(CC1)CCN(c1ccccc1)CC2 -29.2%

Reference: PubChem BioAssay AID1851 (National Center for Advancing Translational Sciences (NCATS), 2009)
